Source: paper PMC4336329 (PLoS ONE, 2015)
The whole screen tested about 310,000 compounds, of which about 14,000 (4.5%) showed an effect of 50% or more. The effect is printed as a negative number. Only a selection was taken, and strong results are over-represented in it overall.

Molecular target: human ether-à-go-go-related gene (hERG) potassium channel (human, UniProt Q12809)
Experiment: primary screen, population patch clamp on CHO cells stably expressing hERG; higher = less effect of the substance
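Note: peak tail current of the secondary pulse compared with the same well before compound.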

human ether-à-go-go-related gene (hERG) potassium channel, sequence (Q12809 whole entry, looked up): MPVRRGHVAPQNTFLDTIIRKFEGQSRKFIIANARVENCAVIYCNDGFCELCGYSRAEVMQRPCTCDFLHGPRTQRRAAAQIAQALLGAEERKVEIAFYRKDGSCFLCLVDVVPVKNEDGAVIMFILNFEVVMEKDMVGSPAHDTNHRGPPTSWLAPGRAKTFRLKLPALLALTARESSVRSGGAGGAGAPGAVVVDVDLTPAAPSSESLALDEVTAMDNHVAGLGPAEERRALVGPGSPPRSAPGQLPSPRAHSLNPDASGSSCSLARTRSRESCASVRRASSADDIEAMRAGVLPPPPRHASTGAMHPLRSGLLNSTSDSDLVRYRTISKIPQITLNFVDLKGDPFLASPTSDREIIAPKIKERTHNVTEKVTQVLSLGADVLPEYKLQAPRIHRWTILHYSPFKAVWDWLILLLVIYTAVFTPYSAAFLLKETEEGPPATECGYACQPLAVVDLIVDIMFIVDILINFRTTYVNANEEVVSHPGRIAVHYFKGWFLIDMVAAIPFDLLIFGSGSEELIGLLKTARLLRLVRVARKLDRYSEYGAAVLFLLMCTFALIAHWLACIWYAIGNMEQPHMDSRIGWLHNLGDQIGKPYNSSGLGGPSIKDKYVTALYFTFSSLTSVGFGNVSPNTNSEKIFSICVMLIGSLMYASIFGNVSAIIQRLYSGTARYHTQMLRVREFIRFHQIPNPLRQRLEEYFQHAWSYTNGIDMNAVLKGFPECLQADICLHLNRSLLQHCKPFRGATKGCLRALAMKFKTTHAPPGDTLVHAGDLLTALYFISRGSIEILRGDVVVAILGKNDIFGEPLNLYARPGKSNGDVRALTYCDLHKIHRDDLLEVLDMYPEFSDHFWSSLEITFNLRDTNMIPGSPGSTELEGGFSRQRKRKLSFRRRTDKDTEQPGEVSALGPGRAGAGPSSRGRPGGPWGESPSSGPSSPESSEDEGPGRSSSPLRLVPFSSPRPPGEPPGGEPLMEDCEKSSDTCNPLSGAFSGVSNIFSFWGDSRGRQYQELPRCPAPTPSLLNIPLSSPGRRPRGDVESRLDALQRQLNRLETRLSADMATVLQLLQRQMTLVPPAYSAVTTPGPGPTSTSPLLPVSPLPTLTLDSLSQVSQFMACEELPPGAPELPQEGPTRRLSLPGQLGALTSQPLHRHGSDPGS

First: COC(=O)c1cc(C#N)c(=O)[nH]c1C
Second: CS(=O)(=O)Nc1cccc(C(=O)CC2(O)C(=O)Nc3ccccc32)c1 (stereo not shown)
The “hERG current change (%, negative = inhibition) at 10uM” value of the first is higher: 20.3% for the first, 8.15% for the second.

Going from `Cc1cccc(OCC(=O)Nc2cccc(-c3nnc(-c4ccccc4)o3)c2)c1C` to `O=C(CN1C(=O)S/C(=C\c2ccc(C(=O)O)cc2)C1=O)Nc1ccccc1`, the “hERG current change (%, negative = inhibition) at 10uM” value rises from -4.37% to 19%.

First: CC(C)N1CCC(N2CCN(C3CCCCC3)CC2CCO)CC1 (stereo not shown)
Second: CCCCNC(=O)C1Cc2cc(S(=O)(=O)N3CCCCC3)ccc2N1C(C)=O (stereo not shown)
The “hERG current change (%, negative = inhibition) at 10uM” value of the first is higher: 18.9% for the first, 17.4% for the second.

Compared with `O=C(NCC(c1ccco1)N1CCc2ccccc2C1)C(=O)Nc1ccc(F)cc1F` (stereo not shown), `O=C(NCC(c1ccco1)N1CCc2ccccc2C1)C(=O)Nc1cc(F)ccc1F` (stereo not shown) is lower in “hERG current change (%, negative = inhibition) at 10uM” value: -0.136% for the first, -52.3% for the second.

Compared with `Cc1ccc(C(=O)NCC(c2ccco2)N2CCc3ccccc3C2)cc1C` (stereo not shown), `O=C(NCC(c1ccco1)N1CCc2ccccc2C1)c1cccc(F)c1` (stereo not shown) is lower in “hERG current change (%, negative = inhibition) at 10uM” value: -5.02% for the first, -63.5% for the second.

Going from `O=C(NCC(c1ccco1)N1CCc2ccccc2C1)c1ccc(Br)cc1` (stereo not shown) to `O=C(NCC(c1ccco1)N1CCc2ccccc2C1)c1ccc(Cl)cc1` (stereo not shown), the “hERG current change (%, negative = inhibition) at 10uM” value falls from -12.6% to -47.8%.

First: O=C(NCC(c1ccco1)N1CCc2ccccc2C1)c1ccccc1 (stereo not shown)
Second: O=C(NCC(c1ccco1)N1CCc2ccccc2C1)c1ccc(F)cc1 (stereo not shown)
The “hERG current change (%, negative = inhibition) at 10uM” value of the first is lower: -19% for the first, -10.7% for the second.

First: O=C(NCC(c1ccco1)N1CCc2ccccc2C1)C(=O)Nc1ccccc1F (stereo not shown)
Second: COc1cccc(C(=O)NCC(c2ccco2)N2CCc3ccccc3C2)c1 (stereo not shown)
The “hERG current change (%, negative = inhibition) at 10uM” value of the first is higher: 8.09% for the first, -17% for the second.

Compared with `O=C(NCC(c1ccco1)N1CCc2ccccc2C1)c1ccc(Cl)c([N+](=O)[O-])c1` (stereo not shown), `O=C(NCC(c1ccco1)N1CCc2ccccc2C1)c1ccc([N+](=O)[O-])cc1` (stereo not shown) is lower in “hERG current change (%, negative = inhibition) at 10uM” value: -55.5% for the first, -58.1% for the second.

Compared with `COc1ccc(C2(c3ccc(OC)cc3)NC(=O)N(CC(=O)Nc3ccc(OC)c(OC)c3)C2=O)cc1`, `COc1ccc(C(C(=O)NC2CCCCC2)N(C(=O)c2ccccn2)c2cccnc2)cc1` (stereo not shown) is higher in “hERG current change (%, negative = inhibition) at 10uM” value: -2.49% for the first, 22.4% for the second.

First: Cc1noc(/C=C/N(C)C)c1S(=O)(=O)N1CCCC(C(=O)N2CCc3ccccc32)C1 (stereo not shown)
Second: Cc1oc(S(=O)(=O)N2CCCC2)cc1C(=O)Nc1ccccc1
The “hERG current change (%, negative = inhibition) at 10uM” value of the first is higher: 13% for the first, 7.38% for the second.

Compared with `CCC(NC(=O)C1CCCO1)c1ccccc1` (stereo not shown), `Cc1ccccc1CN1[C@@H]2c3ccccc3C[C@@H]2OCCS1(=O)=O` is lower in “hERG current change (%, negative = inhibition) at 10uM” value: 22.8% for the first, -3.4% for the second.

Compared with `Cc1ccc(CNC(=O)CNC(=O)c2ccc(Br)o2)cc1`, `C/C(=N\NC(=O)CNc1cccc2ccccc12)c1ccc(Br)s1` is higher in “hERG current change (%, negative = inhibition) at 10uM” value: 5.03% for the first, 6.57% for the second.

Going from `CCCCC(=O)OCC(=O)Nc1ccc(C)c(F)c1` to `Cc1ccc(C(=O)OCC(=O)Nc2cccc(S(=O)(=O)NC3=NCCCCC3)c2)c(C)c1`, the “hERG current change (%, negative = inhibition) at 10uM” value falls from 14.6% to -15.4%.

Going from `Cc1ccccc1NNC(N)=S` to `Nc1n[nH]c(N)c1N=Nc1ccccc1`, the “hERG current change (%, negative = inhibition) at 10uM” value rises from 5.65% to 16.7%.

First: CCOc1cc(C(=O)N2CCCN(C)CC2)cc(OCC)c1OCC
Second: CCOc1ccccc1N1CCN(C(=O)CC(C)(C)C)CC1
The “hERG current change (%, negative = inhibition) at 10uM” value of the first is higher: 14.8% for the first, 0.665% for the second.

Going from `Cc1onc(-c2ccccc2)c1C(=O)N1CCN(S(=O)(=O)c2ccc3c(c2)OCCO3)CC1` to `O=C(NCc1ccccc1)C(=O)NCC1OCCN1S(=O)(=O)c1ccc2c(c1)OCCO2` (stereo not shown), the “hERG current change (%, negative = inhibition) at 10uM” value rises from -17.2% to -3.14%.

Going from `Cl.O=C(/C=C/c1cn(-c2ccccc2)nc1-c1ccc2c(c1)OCCO2)NCCCN1CCOCC1` to `O=C(/C=C/c1cn(-c2ccccc2)nc1-c1ccc2c(c1)OCCO2)NCCO`, the “hERG current change (%, negative = inhibition) at 10uM” value falls from -5.65% to -51.1%.

Compared with `O=C(O)/C=C/c1cn(-c2ccccc2)nc1-c1ccc2c(c1)OCCO2`, `COc1ccccc1/C=C/CN1CCN(c2ccccc2)CC1` is lower in “hERG current change (%, negative = inhibition) at 10uM” value: 10.1% for the first, -15.6% for the second.

Compared with `CCN(CC)c1ccc(/C=N/N2CCN(c3ccccc3OC)CC2)cc1`, `COc1ccccc1N1CCN(C/C=C/c2ccc(N(C)C)cc2)CC1` is lower in “hERG current change (%, negative = inhibition) at 10uM” value: 14.4% for the first, -53.9% for the second.

Going from `CCOc1ccccc1N1CCN(Cc2ccco2)CC1` to `CCOc1ccccc1N1CCN(C/C=C/c2ccc(N(C)C)cc2)CC1`, the “hERG current change (%, negative = inhibition) at 10uM” value falls from -14.9% to -60.1%.

`CCOc1ccccc1C1CC(=O)Nc2c1c(=O)n(C)c(=O)n2C` (stereo not shown) was tested, and the “hERG current change (%, negative = inhibition) at 10uM” value was 7.34%.
